The source made the active and inactive calls. Rule for the calls: active = hit-call score of the fitted dose curve at least 0.9, where 1 is the maximum; inactive = score below 0.9.

Sequence of human Mitogen-Activated Protein Kinase 11 (MAPK 11), MAPK11 (gene 5600) (Q15759 whole entry, looked up): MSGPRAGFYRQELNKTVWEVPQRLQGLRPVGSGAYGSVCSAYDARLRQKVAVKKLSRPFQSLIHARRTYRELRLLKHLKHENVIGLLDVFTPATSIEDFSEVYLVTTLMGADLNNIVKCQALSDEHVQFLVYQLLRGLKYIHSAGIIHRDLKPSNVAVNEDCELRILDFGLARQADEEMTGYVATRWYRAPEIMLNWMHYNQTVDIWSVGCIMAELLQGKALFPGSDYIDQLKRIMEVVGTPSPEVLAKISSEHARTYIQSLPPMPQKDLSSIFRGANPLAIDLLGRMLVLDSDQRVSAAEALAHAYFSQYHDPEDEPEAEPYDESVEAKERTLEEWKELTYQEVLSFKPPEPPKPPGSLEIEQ

The experiment concerns the target human Mitogen-Activated Protein Kinase 11 (MAPK 11), MAPK11 (gene 5600) (UniProt Q15759). In words: NVS_ENZ_hMAPK11: NovaScreen (NVS) Enzymatic Assay for human Mitogen-Activated Protein Kinase 11 (MAPK 11). As to the method:
NVS_ENZ_hMAPK11 is a biochemical, single-readout assay that uses extracted gene-proteins in a cell-free assay. Measurements were taken 0 hour after chemical dosing in a 384-well plate.NVS_ENZ_hMAPK11 is one of one assay component(s) measured or calculated from the NVS_ENZ_hMAPK11 assay. It is designed to make measurements of enzyme activity, a form of enzyme reporter, as detected with fluorescence intensity signals by Fluorescence and electrophoretic mobility shift technology.Data from the assay component NVS_ENZ_hMAPK11 was analyzed into 1 assay endpoint. This assay endpoint, NVS_ENZ_hMAPK11, was analyzed in the positive analysis fitting direction relative to DMSO as the negative control and baseline of activity. Using a type of enzyme reporter, loss-of-signal activity can be used to understand changes in the enzymatic activity as they relate to the gene MAPK11. Furthermore, this assay endpoint can be referred to as a primary readout, because this assay has produced multiple assay endpoints where this one serves a enzymatic activity function. To generalize the intended target to other relatable targets, this assay endpoint is annotated to the kinase intended target family, where the subfamily is serine/threonine kinase.
Binding assays used specific radioligands (tritiated, iodinated) with non-radioactive competitive displacement ligands in agonist or antagonist protocols (as indicated) and various reference compounds and inhibitors to titrate specific binding to receptors and transporters. Most enzyme assays (CYPs, kinases, phosphatases, proteases, HDACs) used recombinant protein and specific substrates (fluorescence mostly, some colorimetric and radioactive) and inhibitors, followed by a biochemical separation of substrate and product. All assays for the biochemical HTS were initially run in duplicate at a single concentration (10 uM for CYP450 assays and 25 uM for all others). Assay-chemical combinations meeting a pre-defined threshold (e.g., 30% inhibition and other criteria defined below) were then run in singleton concentration-response format with maximum concentration of 20 uM for CYPs and 50 uM for all others. Each assay was run with positive and negative controls, and concurrent controls on every plate. The follow-up (secondary) screen tested active chemical-pairs in concentration series, as well as a few additional assays not tested in the primary screen, some selected negative inactives, and several cases re-run in the concentration series for confirmatory purposes.
In the case of `C[Si](Cn1cncn1)(c1ccc(F)cc1)c1ccc(F)cc1`, the outcome was inactive. For `COc1nc(C)nc(NC(=O)NS(=O)(=O)c2ccccc2CCC(F)(F)F)n1`, the compound was classed as inactive. In the case of `CC(C)(C)C(O)/C(=C\c1ccc(Cl)cc1Cl)n1cncn1` (centres undefined) it was “inactive”. As for `Fc1ccc(Oc2ccnc3cc(Cl)cc(Cl)c23)cc1`, the entry is “inactive”.

Values taken from PubChem BioAssay AID2283174 (EPA ToxCast).
